Hits are enriched below; roughly 19% of the tested compounds scored in any of these assays.
IL1B secr inh: blocks inflammasome-driven IL-1 beta release. activity change, % at 57.5 µM. 360,000 tested, 4.7% active. THP-1 LPS/ATP IL-1B secretion, AlphaLISA, 16 h; stronger effect = lower value; in the data active means activity change below about -50%; inconclusive means mostly about -30% to -49%
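THP-1 cells pretreated 1 hr with compounds (up to 57.5 uM final), then stimulated with LPS (250 ng/mL final) plus ATP (1.25 mM final); secreted IL-1B measured by AlphaLISA after 16 hr, decreased signal indicating inhibition.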
TDP1 block: TDP1 (human) enzyme inhibition; AID 485290; Q9NUW8; 350,000 tested, 0.28% active; recombinant TDP1, AlphaScreen DNA substrate cleavage; Potency, µM (series often up to 130 µM), for the others: at the highest dose activity change, negative = inhibition, actives largely listed as inhibitors; further: potency means the concentration at half of the fitted maximal effect; nearly all actives have a fitted effect of over 40% in size
Target sequence (Q9NUW8 whole entry, looked up): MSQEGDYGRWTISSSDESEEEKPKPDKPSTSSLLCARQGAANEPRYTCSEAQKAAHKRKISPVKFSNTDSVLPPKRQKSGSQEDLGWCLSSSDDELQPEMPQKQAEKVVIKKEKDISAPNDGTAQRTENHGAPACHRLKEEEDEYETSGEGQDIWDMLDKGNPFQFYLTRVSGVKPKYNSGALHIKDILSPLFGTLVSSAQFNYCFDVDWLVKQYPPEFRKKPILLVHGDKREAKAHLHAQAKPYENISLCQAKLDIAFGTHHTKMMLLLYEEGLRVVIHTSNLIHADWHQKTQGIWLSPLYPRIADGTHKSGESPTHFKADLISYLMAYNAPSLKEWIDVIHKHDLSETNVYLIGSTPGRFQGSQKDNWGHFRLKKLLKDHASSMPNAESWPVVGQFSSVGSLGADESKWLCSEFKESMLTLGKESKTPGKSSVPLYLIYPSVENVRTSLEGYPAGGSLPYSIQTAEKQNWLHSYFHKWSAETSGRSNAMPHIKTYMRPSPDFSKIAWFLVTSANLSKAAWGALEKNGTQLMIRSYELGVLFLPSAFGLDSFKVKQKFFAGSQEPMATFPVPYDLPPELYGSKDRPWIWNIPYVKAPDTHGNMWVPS
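Tdp1 1 nM final; 15 min RT w/ cpd; substrate 15 nM, 5 min; beads 10 ug/ml, 10 min; AlphaScreen read. Neg ctrl: no enzyme.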
ELG1 repair inh: inhibitors of ELG1-dependent DNA repair in HEK293T cells. 330,000 tested, 2.3% active. HEK293T ELG1-luciferase reporter, luminescence, 16 h; DNA damage induced by 5-fluorouridine. Potency, µM (top dose mostly 46.1 µM), for inactives: at the top dose activity change, negative = inhibition, most hits filed as inhibitors; further: potency means the concentration at half of the fitted maximal effect; nearly all actives have a fitted effect of over 55% in size
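Step one: seed 2,000 cells per well. Step two: pin-transfer compound or DMSO alongside 5-fluorouridine. Step three: incubate 16 hr, 37 °C, 5% CO2. Step four: add ONE-Glo, wait 30 min, read luminescence.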
DT40 TDP1 CPT: growth inhibition of DT40 Tdp1-/-;hTDP1 cells with camptothecin (screen for TDP1 inhibitors); Potency, µM (top dose mostly 46.2 µM), without a hit: at the highest dose activity change, negative = growth inhibition, actives largely listed as inhibitors; 420,000 tested, 12% active; AID 686979; chicken DT40 Tdp1-/-;hTDP1 cells + 20 nM CPT, ATP luminescence, 48 h; further: potency means the concentration at half of the fitted maximal effect; nearly all actives have a fitted effect of over 55% in size
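Chicken DT40 Tdp1-/- cells complemented with human TDP1, 400 cells/well, exposed to compounds plus 20 nM camptothecin for at least 48 h at 37 C; viability read as ATP content by CellTiter-Glo luminescence.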
Giardia killer: kills Giardia lamblia. 340,000 tested, 0.15% active. activity change, % at 7.66 µM, hits read low. Giardia lamblia trophozoite viability; in the data active means activity change below about -80%; inconclusive means between about -30% and that limit;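 further: parasites exposed to compound for two days anaerobically before the ATP read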
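Luminescence from cellular ATP indicates surviving trophozoites (100 cells/well) following 48 hrs anaerobic compound treatment at 37 deg C; signal develops 15-30 min at room temperature.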
TDP1 cell noCPT: qHTS for Inhibitors of human tyrosyl-DNA phosphodiesterase 1 (TDP1): qHTS in cells in absence of CPT. DT40 Tdp1-/- hTDP1 cells, no CPT, ATP luminescence, 48 h. AID 686978, 2013. Potency, µM (series often up to 46.2 µM), for inactives: at the highest dose activity change, negative = growth inhibition, usual class: inhibitors. 420,000 tested, 15% active; further: potency means the concentration at half of the fitted maximal effect; nearly all actives have a fitted effect of over 55% in size
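Cells were dispensed at 400 per well, compounds added by pin tool, plates incubated ≥48 hr at 37 °C, then CellTiter-Glo added for 30 min at room temperature before luminescence reading. Line: DT40 Tdp1-/- complemented with hTDP1; camptothecin omitted.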
An asterisk follows results filed as active; ? = inconclusive; · = not tested or not shown. Unless noted, the call rests on the fitted dose curve; in most records, active means well fitted curve in the direction sought with a large enough effect; inconclusive means small, poorly fitted or top-dose-only effect, or another doubt; inactive means no such curve, though single readings can be large; an effect the other way counts as inactive or inconclusive. On the % scale 0 is the no-effect control and ±100 the full control effect.

SMILES | IL1B secr inh | TDP1 block | ELG1 repair inh | DT40 TDP1 CPT | Giardia killer | TDP1 cell noCPT
Cc1cnc(C2OCCO2)c2cccc(N)c12 | -12 | · | · | ? | · | 8.2µM*
O=C(Cc1ccc(F)cc1)NO | · | · | · | -1% | · | -24%
CNc1snc(C)c1C(=O)OCC(=O)N(C)c1ccccc1 | 43 | 1% | 0% | -24% | -5 | ?
COc1cccc(C(=O)N/N=C/C(Br)=C/c2ccccc2)c1 | -75* | 5% | 5% | 1.8µM* | -7 | 2.9µM*
CC(=O)N1CCC2(CCCN(C(=O)Nc3cccc(C#N)c3)C2)CC1 | · | · | · | -1% | · | -5%
COCC(=O)N1CCC2(CC1)CCN(C(c1ccccc1)c1ccccc1)CC2 | · | · | · | -2% | · | -14%
CCOC(=O)C(=CNc1cscc1S(=O)(=O)C(C)C)C(=O)OCC | 25 | 0% | 0% | -6% | -4 | ?
CCNC(=O)Nc1ccc(-n2nc(C)c(C(=O)OCC)c2C)nc1 | 6 | 3% | 3% | 18µM* | -16 | ?
CCc1ccc2c(c1)C(=O)c1ccccc1C2=O | 26 | 0% | ? | 14% | -9 | 7%
CCOC(=O)C(C)Sc1ccc2nnc(CCNS(=O)(=O)c3ccccc3)n2n1 (stereo unspecified) | -20 | 3% | 10% | -14% | 15 | -26%
CCCCCC(=O)Nc1nc(C)c(-c2csc(Nc3ccccc3OCC)n2)s1 | 3 | 9% | -6% | ? | 1 | ?
O=C(O)C1C2C=CC(C2)C1C(=O)NCc1ccc2c(c1)OCO2 (stereo unspecified) | 0 | 12% | 15% | -13% | 16 | -3%
O=c1cc(-c2ccco2)oc2ccc(Cl)cc12 | -5 | 0% | ? | -6% | 0 | -25%
CC1CN(CCCCOc2ccc(F)cc2)CC(C)O1 (stereo unspecified) | 18 | 3% | 7% | 4% | -2 | -3%
COc1ccc(N2C(=O)CC(Sc3nnnn3-c3ccc(F)cc3)C2=O)cc1 (stereo unspecified) | -16 | 3% | 8% | 1.5µM* | -2 | 2.9µM*
CC1CCCCC1NC(=O)C1CC(=O)N(Cc2ccccc2)C1 (stereo unspecified) | 34 | 1% | 0% | 13µM* | 7 | 12µM*

Screens (PubChem)
